# The list is not random: actives were taken first. Their share in the collection is about 2.8%.
# KKLEB cytotox = cytotoxicity in KKLEB CF airway cells, primary screen, cytotoxicity control for CF NF-kB inhibitor project, cell-based, uHTS, fluorescence assay plates; KKLEB CF airway cells viability, ATPlite luminescence, overnight; active compounds read low; cells stimulated with P. aeruginosa culture filtrate; AID 602141, 2011; activity change (cytotoxicity), % at 5 µM; 0.36% of 360,000 active;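 active means corrected activity change at or below -50% at 5 µM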
# TRPM1 prom inh = inhibitors of MITF-dependent TRPM1 promoter reporter, primary screen, cell-based, SK-MEL-5, single point, luciferase; SK-MEL-5 TRPM1 promoter luciferase, 24 h; inhibition, % at 12.5 µM; 0.83% of 330,000 active; AID 488899, 2010;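 active means mean inhibition across replicates of 60% or more, whatever share of single replicates reaches that level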
# B2AR ag = beta2AR agonists driving receptor internalization, primary screen, cell-based, FAP fluorogen, flow cytometry. Beta-2 adrenergic receptor (Homo sapiens), P07550. Am2.2-beta2AR cells. response, % (no concentration beside the values). 0.43% of 340,000 active. AID 504454, 2011;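 active means response above a set limit, near 3 SD of response in nonfluorescent compounds, cut at about 42% in these data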
# Target sequence (P07550 whole entry, looked up): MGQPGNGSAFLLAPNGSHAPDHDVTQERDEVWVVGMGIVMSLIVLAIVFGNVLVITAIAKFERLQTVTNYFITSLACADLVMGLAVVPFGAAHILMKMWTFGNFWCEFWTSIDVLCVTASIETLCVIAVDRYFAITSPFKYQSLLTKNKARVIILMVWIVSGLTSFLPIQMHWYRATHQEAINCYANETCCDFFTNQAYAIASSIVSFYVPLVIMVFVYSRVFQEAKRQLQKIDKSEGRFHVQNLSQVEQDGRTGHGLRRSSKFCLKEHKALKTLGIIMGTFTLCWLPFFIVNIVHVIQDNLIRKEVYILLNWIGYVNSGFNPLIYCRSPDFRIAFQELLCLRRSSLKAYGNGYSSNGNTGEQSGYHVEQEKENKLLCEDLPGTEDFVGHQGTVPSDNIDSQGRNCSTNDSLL
# HIF-2a block = HIF-2a reporter inhibitors, primary screen, luminescence, 786-0 RCC cells | inhibition, % at 18.8 µM | 0.72% of 360,000 active | 786-0 RCC cells HIF-2a reporter, luciferase luminescence, overnight | AID 624352, 2012;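 active means inhibition of the luminescence signal of 40% or more relative to plate controls, in a single-dose primary screen at 18.75 µM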
# Peg3 prom inh = Peg3 promoter-driven luciferase inhibitors, primary screen, cell-based, HeLa, luciferase luminescence | HeLa PEG-Prom luciferase reporter, overnight | inhibition, % at 20 µM | 1.7% of 360,000 active | AID 588405, 2011;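 active means inhibition of at least 50% at 20 µM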
# CF NFkB inh = inhibitors of PAF-induced NF-kB signaling, primary screen, cell-based, GFP fluorescence, uHTS. KKLEB NF-kB-GFP reporter, GFP fluorescence overnight. inhibition, % at 5 µM. AID 588850, 2011. 0.86% of 360,000 active;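 active means at least 50% inhibition at 5 µM, scaled per plate between neutral and stimulator controls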;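 further: PAF is a Pseudomonas aeruginosa culture filtrate used as stimulus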
# A number is an active result; n = inactive; x = no result given.
SMILES,KKLEB cytotox,TRPM1 prom inh,B2AR ag,HIF-2a block,Peg3 prom inh,CF NFkB inh
Clc1cccc(-c2cccc3nccn23)c1Cl,n,x,x,n,n,n
CC(=O)c1ccc(NC(=O)COC(=O)c2c3c(nc4ccccc24)/C(=C\c2cccs2)CCC3)cc1,n,n,n,n,56,n
COc1ccc(CNCCc2ccc(Cl)cc2)cc1OCc1ccccc1,n,n,n,n,78,n
COc1ccc(C2c3cc4c(cc3OC(N3CCOCC3)C2C)OCO4)c(OC)c1 (stereo unspecified),n,n,n,n,n,n
CC1(C(=O)NCc2cccs2)Cc2c(-c3cccc(C(F)(F)F)c3)ccnc2O1 (stereo unspecified),n,x,x,n,n,n
CS(=O)(=O)c1ccc(Nc2nc(C(N)Cc3ccc(C(F)(F)F)cc3)cs2)cc1 (stereo unspecified),n,x,x,n,n,n
CN1CCN(CC(O)COc2ccc(C34CC5CC(CC(C5)C3)C4)cc2)CC1 (stereo unspecified),n,n,n,n,105,n
CCOC(=O)c1cc(C)n(-c2ccc(Cl)cc2)c1C,n,n,n,n,n,n
CCCCN(C=O)c1c(CC)nc2c(OCC3CCCCC3)cccn12,n,x,x,n,n,n
COc1cc2c(cc1OC)C(=NO)CCCC2,n,x,x,n,n,n
COc1cccc(-c2sc3cc(OC)c(OC)cc3c2-c2ccc(OCCN3CCCCC3)cc2)c1,n,n,n,n,97,n
CCC(C)(C)C1CCc2[nH]nc(C(=O)NC3CCCC3)c2C1 (stereo unspecified),n,n,n,n,n,n
COc1cc(OC)c2c(-c3cccc(-c4ccc(CO)cc4)c3)cc(=O)oc2c1,n,77,n,n,n,57
c1ccc(-c2cc3nc(NCC4CC4)nc(NCC4CCCCC4)c3s2)cc1,-83.7,x,x,n,93.2,81.7
COc1cc(N)ccc1Nc1c2ccccc2nc2ccccc12,n,x,x,n,103,n
COc1ccc2oc(-c3ccc(NC(=O)c4ccc(N5CCOCC5)c([N+](=O)[O-])c4)cc3)nc2c1,-60.3,n,n,n,n,53.5
Oc1cccc(-c2nc3c4c(ncn3n2)-c2ccccc2CC42CCCC2)c1,n,n,n,n,54,n
Cc1coc2cc3oc(=O)c(CCC(=O)N[C@@H](CCCNC(N)=O)C(=O)O)c(C)c3cc12,n,n,n,n,n,n
Cc1cc(N/N=C/c2ccc(O)cc2O)nc(-c2ccccc2O)n1,n,n,n,n,67,78
COc1ccccc1NS(=O)(=O)c1cc(-c2cnc(C3CC3)o2)ccc1C,n,n,n,n,52,n
O=C(Nc1nc(-c2ccccn2)cs1)c1ccc([N+](=O)[O-])o1,n,61,n,n,n,n
O=C(Nc1ccn(CCCN2CCN(Cc3ccc(F)cc3)CC2)c(=O)n1)OCc1ccccc1,n,x,x,n,n,n
COc1ccc(C(=O)Nc2ccc(C(=O)Nc3cccnc3)cc2)cc1,n,n,54,n,n,n
CCOC(=O)c1sc(NC(=O)Nc2ccccc2)cc1C,-51,n,n,n,n,n
COc1ccc(NC2=C(NCCO)C(=O)c3ccccc3C2=O)cc1,n,n,66,n,n,n
SMILES,KKLEB cytotox,TRPM1 prom inh,B2AR ag,HIF-2a block,Peg3 prom inh,CF NFkB inh
CCC(C)(C)NC(=O)C(c1ccc(F)cc1)N(Cc1cccc(OC)c1)C(=O)c1cnccn1 (stereo unspecified),n,n,n,n,58,n
S=C(NCCCN1CCOCC1)N1CCN(c2nc(-c3ccc(Cl)cc3)cs2)CC1,n,n,n,n,75,n
CC1=C(C(=O)N2CCCCCC2)CC(CC(=O)NCCCCc2ccccc2)C(=O)N1CCC1=CCCCC1 (stereo unspecified),x,x,x,n,x,x
COc1ccccc1OCC(=O)NCCSCc1ccc(Cl)cc1,n,n,n,n,77,n
Cc1ccc(C)c(Cn2nnc3c(=O)[nH]c(C(=O)NCc4ccco4)nc32)c1,n,n,n,n,n,n
C#CCN(C[C@@H]1[C@@H](OC(=O)NC2CC2)[C@@H](OC(=O)NC2CC2)CN(C(=O)OC(C)C)N1C(=O)OC(C)C)S(=O)(=O)c1ccc(C)cc1,n,x,x,n,n,n
CCCCC(=O)N(C)c1c(C)nc2ccc(C(=O)N(C)Cc3ccco3)cn12,n,x,x,n,n,n
N/C(=N\OC(=O)c1ccc([N+](=O)[O-])cc1)c1cccnc1,n,n,n,n,n,n
CN1/C(=C/c2cc[n+](C)c3ccccc23)C=Cc2ccccc21,n,82.6,n,n,n,n
Cc1cc(NC(=O)C2(C)CCN2C(C)C)c2ccccc2n1 (stereo unspecified),n,x,x,n,n,n
COc1cccc2sc(N(CCCN(C)C)C(=O)c3ccc(S(=O)(=O)N4CCc5ccccc5C4)cc3)nc12,n,n,55.8,n,85.3,n
O=C(CCCl)Nc1nc2c(s1)CCc1ccccc1-2,n,n,n,n,54.5,n
Nc1nc2ccc(Oc3ccccc3)cc2s1,n,n,n,n,n,n
Cc1nnsc1C(=O)N1CCCC1(C)C(=O)O (stereo unspecified),n,x,x,n,n,n
COc1ccc(Nc2nc(N)c([N+](=O)[O-])c(N3CCOCC3)n2)cc1,n,n,n,n,n,n
CC(=O)NC(=S)Nc1ccccc1N1CCN(C(=O)c2ccccc2)CC1,n,n,n,n,n,n
OCCN1CCN(C2Cc3cc(Cl)ccc3Sc3ccc(Cl)cc32)CC1 (stereo unspecified) (tested in a mixture with another compound),n,n,n,n,65,n
